The labels stand for the following.
B1: chr11:70485313:70487720:-|CDS|ENSG00000162105|control|control|control (ssRNA)
RNA: GGGAGUUCUACAGUCCGACGAUCUGGGGCGACGUCACAGAGAUCAAAAGCCCGAUUCUCUCAGGCCCAAAGGCAAACGUUAUUAGUGAAUUGAACUCUAUCCUACAGCAAAUGAACCGAGAGAAAUUGGCAAAGCCGGGGGAACAACAGAGGAUUGAGCAUCA
B2: chr3:58425360:58425463:+|3pUTR|ENSG00000168297|unk|FALSE|unique (ssRNA)
RNA: GGGAGUUCUACAGUCCGACGAUCAGACAGCUCCUAGAAACAUUCCUCUUACAGUUCAUUUCUCUAAAGCAUUUUCUGAUUCUUAGAUAACUCCAAUUUUUGCUACCUUUAUCUUAGACAUUAACACUAUAGCCCAAAGCAUAGCAACAGAGGAUUGAGCAUCA
B3: chr19:38730201:38730298:+|3pUTR|ENSG00000130402|msi1_unk|total|mutant (ssRNA)
RNA: GGGAGUUCUACAGUCCGACGAUCCAGAGAAUUACUAUUUACUUUAUUAACUUACGGAUUUAUUAUAUAAAUAUAUAUUCACCCCGCAACAUAUCUCUGCCGUCUCUCCUGCUCUCAUAAUGAAGACACCGCCGAUUCUCUGCCCAACAGAGGAUUGAGCAUCA
B4: chr7:20410151:20410448:+|3pUTR|ENSG00000105855|msi1|total|mutant (ssRNA)
RNA: GGGAGUUCUACAGUCCGACGAUCACCCGUGUCGUUGCCGCACUUUACUGUAAUAUAUAACUUAUUCCGAUCAGCACCGAAUGCCGAUCCUCUGAAGAGCACUGAUUACACUUUACAGGUACCUGUUAUCCCUACGCUUCCCAGCAACAGAGGAUUGAGCAUCA
B5: chr11:613205:613595:-|three_prime_utr|ENSG00000185507|control|control|control (ssRNA)
RNA: GGGAGUUCUACAGUCCGACGAUCCUGCACGUUCCUAUACGGCCCCCCAGACCCAGCUGUCCGGGCCACAGACCCCCAGCAGGUAGCAUUCCCCAGCCCUGCCGAGCUCCCGGACCAGAAGCAGCUGCGCUACACGGAGGAACUCAACAGAGGAUUGAGCAUCA
B6: chr16:66721972:66722075:-|3pUTR|ENSG00000135720|unk|FALSE|unique (ssRNA)
RNA: GGGAGUUCUACAGUCCGACGAUCUUUUUAAUUCAGUUUUUUAAAAAAACAAAUGUAUUGUGGCUUCCAGUUACCAGGUUGUCUAGGUAAUGACAGUAAACUGACUGUAGAAUGAUAAUUGUGGUAUAGUGACCAAUAGAUGCCCAACAGAGGAUUGAGCAUCA
B7: chr7:20410151:20410448:+|3pUTR|ENSG00000105855|msi1|FALSE|unique (ssRNA)
RNA: B4 RNA with C26U, C27A, C37U, C38A, C66U, C67A, C76U, C77A, C83U, C84A
B8: chr19:38730201:38730298:+|3pUTR|ENSG00000130402|msi1_unk|FALSE|overlapping (ssRNA)
RNA: B3 RNA with C83U, C84A, C128U, C129A
B9: ENSG00000154556:stop:overlap|stop_codon|ENSG00000154556|stop_codon|NA|stop_codon (ssRNA)
RNA: GGGAGUUCUACAGUCCGACGAUCCUUCUUCCCCAUCAAGAGCAAAAGUUACUCAGGGCUCAACGGCAACCCCUCCAGUGAGUUAGAUUACUGUAGCACUUACAGACAGCACUUGGAUGUCCCUCGGGACUCACCAAGAGCCAUCAACAGAGGAUUGAGCAUCA
B10: chr12:66123492:66123593:-|3pUTR|ENSG00000139233|msi1|FALSE|unique (ssRNA)
RNA: GGGAGUUCUACAGUCCGACGAUCAUGCUACCCAAUAUCCAGUUAUAAUCAGGCCUCAACGUUCUGUCAGGUAUUAAUAUGGUUAGAAUUGUUCUUACAACUGGUAAUUAUAGUCAAUAGAGAUAAAACAGAUGAUGUACUGACCAACAGAGGAUUGAGCAUCA
B11: chr19:18196783:18197469:-|three_prime_utr|ENSG00000105649|control|control|control (ssRNA)
RNA: GGGAGUUCUACAGUCCGACGAUCACUACCCGGGCCUGACCCGGCCCCUACCAGCCACGGGCACAAGACCCCUGCUCCUGACUUAGCCCGUCACCCUUAUUUAUUAUUGUAGCUAUUUAUUUAUUUAUUGAAGAUGUCCCCCAGCAACAGAGGAUUGAGCAUCA
B12: chr12:66123492:66123593:-|3pUTR|ENSG00000139233|msi1|total|mutant (ssRNA)
RNA: B10 RNA with U83C, A84C, U110C, A111C, U117C, A118C
B13: chr4:56461171:56461272:+|3pUTR|ENSG00000128050|msi1|FALSE|bound_elsewhere (ssRNA)
RNA: GGGAGUUCUACAGUCCGACGAUCCUUCUGUAACCACAGUGACUACAAGUAGUUCUUUCUCUAUUGAAUUAUUAGGUCCAGAAUAGAAGAUGUCAUUGUACACUUUAUUUCCCUCACACUGUGUUAUGCUCUGAUGUGCUAUGCCAACAGAGGAUUGAGCAUCA

Positions count from the first letter of the chain named. Whole data set: some 5,800 sequences, median “enrichment r” near 0.54, cut for the highest 2% near 16. Many of the other results were omitted from the sample, so the highest values are more common in it than they were.

MSI1 full-length, sequence (Q61474 whole entry): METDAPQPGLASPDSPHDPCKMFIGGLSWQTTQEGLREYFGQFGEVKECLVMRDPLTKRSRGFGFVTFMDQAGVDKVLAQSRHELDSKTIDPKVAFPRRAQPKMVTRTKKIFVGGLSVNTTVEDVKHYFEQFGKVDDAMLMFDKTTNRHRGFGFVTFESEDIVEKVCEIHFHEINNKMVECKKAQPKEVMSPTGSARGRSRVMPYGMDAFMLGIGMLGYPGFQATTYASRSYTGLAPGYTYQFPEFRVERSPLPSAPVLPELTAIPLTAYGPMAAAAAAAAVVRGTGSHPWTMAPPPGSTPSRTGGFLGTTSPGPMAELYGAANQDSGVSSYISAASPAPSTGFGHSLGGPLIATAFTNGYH

The experiment has as its target MSI1 full-length (mouse, UniProt Q61474 1-362). Briefly: nsRBNS (natural sequence RNA bind-n-seq); RBNS binding buffer (assumed for nsRBNS): 25 mM Tris pH 7.5, 150 mM KCl, 3 mM MgCl2, 0.01% Triton X-100, 500 ug/ml BSA, 20 U/ml SUPERase-In, 4 C; UNK is unkempt and MSI1 is Musashi-1; names of the RNAs are library labels; protein concentration not given here; high values mean tight binding.
As for B1, the binding signal came out at 0.762 enrichment R.
Turning to B2, the binding signal stood at 8.08 enrichment R.
Turning to B3, the binding signal turned out to be 5.81 enrichment R.
B4 showed a binding signal of 0.529 enrichment R.
Molecule B5 came in with a binding signal of 0.649 enrichment R.
As to B6, the binding signal was determined as 9.43 enrichment R.
As to B7, the binding signal came out at 16.1 enrichment R.
In the case of B8 it was 39.3 enrichment R; in that of B9, 0.595 enrichment R; in that of B10, 17.7 enrichment R.
B11: the binding signal was 48.8 enrichment R.
B12 showed a binding signal of 0.303 enrichment R.
Regarding B13, the binding signal was determined as 1.03 enrichment R.

The values above are taken from article PMC12136788.
